An excerpt weighted towards active compounds, which were near 1.7% of everything screened.
3CLpro inhibitor: SARS-CoV 3CLpro protease inhibitors, primary screen, biochemical, quenched FRET | Replicase polyprotein 1ab (Severe acute respiratory syndrome coronavirus), P0C6X7 | recombinant SARS-CoV 3CLpro, quenched FRET peptide cleavage | inhibition, % at 6 µM | hit rate 0.14% among 290,000 | AID 1706, 2009; in the data active means inhibition above about 12%
SSB-PriA inh: inhibitors of Klebsiella pneumoniae PriA binding to SSB C-terminal tail, primary screen, biochemical, AlphaScreen; PriA–SSB C-terminal tail interaction (Klebsiella pneumoniae); AlphaScreen SSBct-PriA binding, biotinylated peptide; inhibition, % at 33 µM; hit rate 0.6% among 430,000; in the data active means inhibition mostly above about 37%, no sharp cut-off; inactive means mostly below about 20%;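 further: plate controls were negative control peptide for no effect and reference peptide for full effect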
RecA splice inh: Mtb RecA intein splicing inhibitors, primary screen, biochemical, fluorescence, HTS; cell-free RecA intein splicing; hit rate 0.75% among 290,000; AID 2221, 2009; inhibition, % (test concentration not listed); in the data active means inhibition above about 30%;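 further: 0% = vehicle wells and 100% = reference inhibitor control wells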
CCHF vOTU inh: CCHFV vOTU protease inhibitors, primary screen, biochemical, Pep-AMC substrate, fluorescence. hit rate 0.55% among 370,000. Crimean-Congo hemorrhagic fever virus L polyprotein viral ovarian tumor (vOTU) protease …. AID 651958, 2012. inhibition, % at 11.5 µM; in the data active means inhibition above about 30%; further: 0% = vehicle wells with enzyme and 100% = no enzyme wells
DUSP3 inh: VHR1 phosphatase inhibitors, primary screen, biochemical, absorbance, uHTS. Dual specificity protein phosphatase 3 (Homo sapiens), P51452. hit rate 0.52% among 290,000. inhibition, % at 13.3 µM. recombinant VHR phosphatase, pNPP absorbance. AID 1654, 2009; in the data active means inhibition above about 50%
Target sequence (P51452 whole entry, looked up): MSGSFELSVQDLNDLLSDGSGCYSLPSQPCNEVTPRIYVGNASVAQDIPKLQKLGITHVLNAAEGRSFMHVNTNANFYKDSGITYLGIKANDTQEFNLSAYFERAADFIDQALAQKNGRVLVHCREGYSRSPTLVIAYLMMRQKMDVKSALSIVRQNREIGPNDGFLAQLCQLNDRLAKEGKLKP
* marks the source's active call; other numbers are inactive results; . = no result shown; ! = not confirmed by another sample.

SMILES	3CLpro inhibitor	SSB-PriA inh	RecA splice inh	CCHF vOTU inh	DUSP3 inh
Fc1ccccc1Nc1nc(-c2ccccn2)cs1	.	77.1*	.	.	.
COC(=O)CCC(=O)NC1CC(C)(C)Cc2c1cnn2-c1ccc(F)cc1 (centres undefined)	2.9	-4.5	-2.8	-6.3	0.5
CCS(=O)(=O)c1ccccc1C(=O)Nc1ccc(Br)cc1C(=O)c1ccccc1	.	11.0	.	.	.
COc1ccccc1Nc1ccc([N+](=O)[O-])cc1N	2.5	32.3	-2.6	9.9	53.4*
Cc1cccc(NC(=S)NCc2ccc3c(c2)cc(C)n3C)c1C	0.6	72.1*	8.1	18.6	5.2
COc1ccccc1N1CCN(C(=O)CNC(=O)c2cn(-c3ccccc3OC)c(=O)c3ccccc23)CC1	7.8	7.2	-0.3	-8.1	19.0
COc1ccccc1C(=O)NC(=S)Nc1cccc2cc(O)ccc12	2.2	41.8*	13.0	14.8	5.4
Cc1nc(SCC(=O)c2cccs2)c2oc3ccccc3c2n1	4.0	-8.0	-2.2	5.7	56.4*
CS(=O)(=O)c1ccc(C(=O)Nc2nnc(Cc3cccs3)o2)cc1	.	64.0*	.	.	.
CCN1CCN(C(=O)CN2C(=O)COc3ccc(S(=O)(=O)N4CCOCC4)cc32)CC1	-0.5	-23.9	6.2	9.6	56.8*
O=C(Oc1ccc(Br)cc1C(=S)N1CCCCC1)c1cc([N+](=O)[O-])cc([N+](=O)[O-])c1	2.2	8.9	63.5*	.	18.8
CCc1ccc(-c2cc3c(SCC(=O)Nc4ccc(C)cc4Cl)nccn3n2)cc1	.	-5.0	.	.	.
CC(C)NC(=O)NC1(C)CCS(=O)(=O)C1 (centres undefined)	.	-8.0	.	.	.
CCN(CC)S(=O)(=O)c1ccc(C(=O)Nc2nnc(Cc3cccs3)o2)cc1	.	40.6	.	.	.
COc1ccc(N2CCN(C(=O)c3ccc(Cn4nc(C)c([N+](=O)[O-])c4C)o3)CC2)cc1	0.1	47.5*	-6.9	-2.3	24.9
COc1ccccc1CNC(=O)C(=O)c1cn(CC(=O)N2CCCC2)c2ccccc12	-3.2	0.0	0.2	9.8	52.2*
O=C(NCc1ccc2c(c1)OCO2)C(=O)NC[C@@H](c1ccco1)N1CCN(c2ccccc2F)CC1	.	-5.0	.	.	.
CC1=C(C(=O)N2CCOCC2)C(c2ccc(OC(F)F)cc2)NC(=S)N1c1ccccc1 (centres undefined)	0.0	-19.7	10.2	1.0	53.2*
COc1cc(CCc2ccccc2)c(C(=O)O)c(O)c1CC=C(C)C	.	-7.8	.	29.2	.
N#CCSc1cccc2cccnc12	.	84.5*	.	.	.
O=C(CCN1C(=O)/C(=C\c2cccs2)SC1=S)Nc1ccc(C(=O)O)cc1	-1.4	-6.2	20.8	13.8	-7.2
Cc1onc(-c2ccccc2Cl)c1C(=O)NCCc1csc2nc(-c3cccc(F)c3)nn12	.	-8.0	.	.	.
Cn1ccnc1SCC1CCN(C(=O)c2ccc3nsnc3c2)CC1	.	-7.0	.	.	.
COc1cc(C=NNC(=O)c2ccc(=O)[nH]n2)ccc1O	.	-15.6	.	.	.
CCOC(=O)c1c(S(=O)(=O)NCCCc2ccco2)c(C)n(C)c1C	-1.1	-3.8	-0.3	11.5	51.3*
SMILES	3CLpro inhibitor	SSB-PriA inh	RecA splice inh	CCHF vOTU inh	DUSP3 inh
CCc1ccc(O)c2ncccc12	.	27.9	.	.	.
O=C(CCC1CCCCC1)NCCn1ncc2c(N3CCN(c4ccccc4)CC3)ncnc21	.	-11.0	.	.	.
COc1cccc(CNC(=O)Cn2cnc3c(sc4ccccc43)c2=O)c1	.	-21.0	.	.	.
Cc1ccccc1C(=O)Nc1nc2c(C)cccc2s1	.	-17.0	.	.	.
CC(=NNc1ccnc2cc(Cl)ccc12)c1ccc(N)cc1	.	71.3*	.	.	.
Cc1cc2cc(CNC(=S)Nc3ccc(OC(F)(F)F)cc3)ccc2n1C	-1.1	62.2*	0.9	6.5	-7.3
O=C(c1ccc2c(c1)OCCO2)N(CCCn1ccnc1)c1nc2ccc(F)cc2s1	.	37.0*	.	.	.
CCc1cccc(NC(=O)Cn2cccc2)c1	-2.8	9.1	-1.0	-3.7	18.8
NNC(=O)c1[nH]c2ccccc2c1-c1ccccc1	5.0	101.9*	5.3	-9.4	-16.5
CCOc1ccc(-c2noc(CSc3nc4cc5c(cc4c(=O)n3C)OCO5)n2)cc1	.	3.0	.	.	.
O=C(Cc1ccc(Cl)cc1)Nc1cccc(S(=O)(=O)N2CCCCC2)c1	.	-1.1	.	2.7	.
Cc1ccc(-c2nc(-c3ccccc3)c(S(=O)(=O)CC(=O)Nc3ccc(C)c(C)c3)[nH]2)cc1	.	0.0	.	.	.
Cc1cc(C)c2sc(N(CCN(C)C)C(=O)c3ccc4ccccc4c3)nc2c1	-9.7	43.0*!	11.8	-11.6	11.4
O=C(NCc1ccccn1)c1c(O)nc2ccccn2c1=O	.	-19.0	.	.	.
CS(=O)(=O)c1ccc(Nc2nc(C(=O)Nc3ccc(F)c(Cl)c3)cs2)cc1	.	-9.0	.	.	.
O=C(Cc1csc(NC(=O)c2ccco2)n1)Nc1ccc2c(c1)OCCO2	.	6.0	.	.	.
COc1ccc(C(=O)N2CCCC(Cc3nc(C4CC4)no3)C2)cc1F (centres undefined)	.	5.0	.	.	.
CCC(=O)Nc1ccc(SCC(=O)Nc2cc(OC)ccc2OC)nn1	.	-1.0	.	.	.
CN1C(=Cc2cc[n+](C)c3ccccc23)C=Cc2ccccc21	.	34.0	.	.	.
CC(C)c1cc(NCCOCCO)n2c(nc3ccccc32)c1C#N	0.7	39.0*	-91.3	-220.5	2.1
Cc1c2ccccc2cc[n+]1CCCS(=O)(=O)[O-]	4.2	-11.3	-0.2	-17.7	18.8
Cc1csc(NC(=O)CSc2ncc(-c3ccccc3)[nH]2)n1	-0.7	42.0*!	-0.3	-18.2	-3.8
O=C(NC(=S)Nc1cccc2cc(O)ccc12)c1ccccc1Br	3.9	15.1	-5.8	8.5	26.4
NC(=O)C1CCN(c2nc3ccccc3nc2NS(=O)(=O)c2ccc(Br)cc2)CC1	.	2.4	.	11.9	.
Cc1ccc(S(=O)(=O)NCc2nccc(N(C)C)n2)cc1C	.	-5.0	.	.	.
SMILES	3CLpro inhibitor	SSB-PriA inh	RecA splice inh	CCHF vOTU inh	DUSP3 inh
CCOC(=O)CNC(=O)CNC(=O)c1ccc(OCC(C)C)cc1	-4.9	-3.7	0.7	7.7	53.4*
O=C(COc1ccccc1)Nc1nc2c(s1)-c1cccc3cccc-2c13	.	42.0*	.	.	.
O=C(CN1CCN(Cc2ccccc2)C1=O)NCCCN1CCOCC1	3.4	-12.4	-5.9	-6.4	50.3*
Cc1ccc(NC(=S)NC(=O)CC2CC(C)(C)OC2=O)cc1 (centres undefined)	-0.1	3.2	1.0	-3.2	57.8*
CC(=NNC(=S)N1CCCCC1)c1cccc(C)n1	.	-7.4	.	-11.6	.
COc1ccccc1N1CCN(Cc2ccc(O)c3ncccc23)CC1	-1.1	73.0*	0.2	-7.5	22.9
C=CCOc1c(Br)cc(CNc2ccc(NC(=O)C(C)C)c(OC)c2)cc1OC	3.1	42.1*	0.3	12.9	26.1
CCOC(=O)N1CCN(C(=O)CCCN2C(=O)CSc3nc(C)cc(C)c32)CC1	-1.4	-13.3	0.4	11.5	51.0*
CCCCN=C1CC(C)(C)CC(=O)C1=C(O)CCC	.	-11.8	.	.	.
CCNC(=O)NC(=O)C(C)N1C(=O)NC(c2ccccc2)(c2ccccc2)C1=O (centres undefined)	1.8	10.8	.	11.8	55.2*
Cc1cc(C)n(CCNC(=O)C2CCN(S(C)(=O)=O)CC2)n1	.	-7.0	.	.	.
CC(=O)NC(NC(=S)Nc1ccc(C)cc1C)C(Cl)(Cl)Cl (centres undefined)	1.2	0.2	-4.5	-3.8	12.5
O=C(c1cc2ccccc2cc1O)N1CCN(c2cccc(Cl)c2)CC1	.	10.6	-6.3	0.8	.
COC(=O)c1c(NC(=O)/C=C/C(=O)O)sc(C)c1-c1ccc(C)cc1	1.4	6.1	43.4*	6.0	38.0
